Experimental data as given in publication PMC5540273 (PLoS ONE, 2017).

Test system: T1, p38-beta
T1 construct: gene MAPK11
Conditions: concentration: 1 μM, replicates: in singlicate; n = 1
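Also: KINOMEscan kinase panel screen.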

SMILES | %Inh [%]
O=C(Nc1cccc(-c2nn3ccccc3c2-c2ccnc(Nc3cccc(F)c3)n2)c1)c1c(F)ccc(F)c1Cl [GSK357952] | 26
c1ccc(-c2cnc3nccnn23)cc1 [AH20685] | 0
CN(c1ccc(NC(=O)Nc2cc(C(F)(F)F)ccc2F)cc1)c1ccnc(Nc2ccc(S(N)(=O)=O)cc2)n1 [GW809893] | 88
O=C(Nc1n[nH]c2cc(-c3ccoc3)ccc12)C1CC1 [SB-738481] | 0
C[C@@H]1CC[C@@H](C(=O)Nc2ccccc2)CN1c1cc(-c2ccc3c(N)n[nH]c3c2)nc(N)n1 [GSK2286062] | 0
O=C(Nc1cccc(-c2nn3ncccc3c2-c2ccnc(Nc3ccccc3)n2)c1)c1c(F)cccc1F [GSK198271] | 99.2
COc1cccc(NC(=O)NC2CCN(c3ccnc(Nc4cc(OC)c(OC)c(OC)c4)n3)C2)c1 (stereo not shown) [GSK1379763] | 0
CN1CCN(CCCNc2nccc(-c3c(-c4ccc(F)cc4)nn4cc(C(F)(F)F)ccc34)n2)CC1 [GW621581] | 39
Nc1n[nH]c2cnc(-c3ccccc3)cc12 [SB-642124] | 0
Cc1occc1-c1ncc(OC[C@@H](N)Cc2c[nH]c3ccccc23)cc1-c1ccc2[nH]nc(C)c2c1.O=C(O)C(F)(F)F [GSK682037] | 36
Cl.NC(=O)c1cccc(Nc2nccc(Nc3ccc(Oc4c(Cl)cccc4Cl)c(Cl)c3)n2)c1 [GW659009] | 100
CCCCc1nn2ncccc2c1-c1ccnc(Nc2ccc(N3CCN(C)CC3)cc2)n1 [GW684941] | 43
CCc1ccc(-c2ccc3c(c2)-c2c(cnn2C)S(=O)(=O)N3C)cc1 | 4
c1ccc(-c2n[nH]cc2Nc2ccnc3ccccc23)nc1 [GW694077] | 0
c1ccc(Oc2ccc(Nc3ccnc4cc(-c5ccc(CNCCN6CCOCC6)o5)ccc34)cc2)nc1 [GW567145] | 0
Cn1cc(-c2[nH]c3cc(NC(=O)[C@H](N)C4CCCCC4)cc4c3c2C=NNC4=O)cn1 | 0
FC(F)(F)c1ccc(/C=C/c2cncnc2Nc2ccc3[nH]c(Cc4ccccc4)nc3c2)cc1 [GW709199] | 3
COc1cc2c(cc1OCCN1CCNCC1)ncc1c3ccc(C#N)cc3[nH]c21 | 3
CC(=O)N1CCN(c2ccc(Nc3nccc(-c4sc(C(C)C)nc4-c4cccc(NS(=O)(=O)c5cccc(Cl)c5)c4)n3)cn2)CC1 [GSK1660437] | 0

SMILES | %Inh [%]
Cc1ccc(F)c(C(=O)Nc2cccc(-c3nn4ccccc4c3-c3ccnc(Nc4cccc(F)c4)n3)c2)c1F [GSK361061] | 76
Cc1cccc(NC(=O)Nc2ccc(Oc3ncnc4ccn(C)c34)cc2)c1 | 0
COc1cc(Nc2nccc(N3CCC(NC(=O)Nc4cccc(C(C)=O)c4)C3)n2)cc(OC)c1OC (stereo not shown) [GSK1379753] | 0
C[C@@H](Oc1cc(-n2cnc3cc(-c4ccnc(NCCS(C)(=O)=O)c4)ccc32)sc1C(N)=O)c1ccccc1Cl [GSK907232] | 14
COC(=O)Nc1nc2cc(Oc3ccc(NC(=O)Nc4cc(C(F)(F)F)ccc4F)cn3)ccc2[nH]1.Cl.Cl [GW681170] | 34
Nc1ncnc2c1nc(-c1ccccc1)n2-c1ccccc1 [SKF-97293] | 4
NCCCC(NC(=O)c1cc(Br)c(-c2ccnc3[nH]ccc23)s1)c1ccccc1.O=C(O)C(F)(F)F.O=C(O)C(F)(F)F (stereo not shown) [GSK1287544] | 0
CSc1cccc2c(-c3ccncn3)c(-c3ccc(F)cc3)nn12 [GW514786] | 29
CC(C)c1nc(-c2cccc(NS(=O)(=O)c3c(F)cccc3F)c2F)c(-c2ccnc(Nc3ccc(N4CCOCC4)nc3)n2)s1 [GSK2008607] | 51
Cc1cccc(Nc2nc(N[C@H]3CCNC3)ncc2C(N)=O)c1.Cl [GSK2197149] | 0
Nc1ncc(-c2ccc3nccc(-c4ccncc4)c3c2)cc1S(=O)(=O)N1CCOCC1 [GSK1627798] | 0
COc1ccc(CNC(=O)NC2CCN(c3ccnc(Nc4ccc(F)cc4)n3)CC2)cc1 [GSK1379788] | 0
O=C(Nc1n[nH]c2nc(-c3ccc(O)cc3)ccc12)C1CC1 [SB-710363] | 11
CC(C)(C)c1ccc2nccc(Nc3cccc(O)c3)c2c1 [GW856795] | 0
COc1cc(Nc2nccc(-c3c(-c4cccc(NC(=O)c5c(F)cccc5F)c4)nn4ccccc34)n2)cc(OC)c1OC [GSK323521] | 7
O=c1[nH]cc(-c2ccc(N3CCOCC3)cc2)c2sc(-c3cn[nH]c3)cc12 [GSK2276055] | 0
COc1cccc(-c2ccc3c(NC(=O)C4CC4)n[nH]c3n2)c1 [SB-710903] | 0
Nc1ncc(-c2cccnc2)c2scc(-c3ccc4c(c3)CCN4C(=O)Cc3ccccc3)c12 [GSK683281] | 0
